Results taken from PubChem BioAssay (EPA / NIEHS).
The source made the active and inactive calls. The calls were made as follows: active = hit-call score of the fitted dose curve at least 0.9, where 1 is the maximum; inactive = score below 0.9.

How the values were obtained:
[1] = ATG_CRE_CIS: Attagene CIS-FACTORIAL HepG2 Assay for human cAMP Responsive Element (CRE) binding protein 3 (AID 2282926); conditions: HepG2 CRE cis-reporter, Attagene multiplexed mRNA; actives raise or lower the signal
Procedure, shortened: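 Cells carrying cis-regulated reporter constructs respond through their own endogenous factors. After 24 h treatment, RNA is reverse-transcribed, amplified, labelled and sized by capillary electrophoresis; up- and down-regulation are both scored against vehicle.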

[2] = target: CCAAT/enhancer-binding protein beta (Homo sapiens) (UniProt P17676); assay: ATG_C_EBP_CIS: Attagene CIS-FACTORIAL HepG2 Assay for human CCAAT/Enhancer Binding Protein (C/EBP) beta (AID 2282927); conditions: HepG2 Attagene cis-factorial transcription factor reporter; actives raise or lower the signal
Procedure, shortened: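 Endogenous transcription factor activity in human liver HepG2 cells is inferred from induction of a CEBPB-linked reporter mRNA. Exposure lasts 24 h; activity is fitted in both directions relative to DMSO.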

[3] = ATG_CMV_CIS: Attagene CIS-FACTORIAL HepG2 Assay for human CMV (Internal Marker) (AID 2282928); conditions: HepG2 CMV promoter reporter, transcription factor profiling; actives raise or lower the signal;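 also: endpoint acts as a background internal control marker rather than a target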
Procedure, shortened: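 Reporter transcripts from transfected HepG2 cells are isolated after 24 h of chemical dosing, reverse-transcribed and amplified. Fragments labeled with 6-FAM are cut with HpaI and quantified by capillary electrophoresis; DMSO defines baseline.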

[4] = ATG_DR4_LXR_CIS: Attagene CIS-FACTORIAL HepG2 Assay for human Liver X Receptor (LXR), DR4 submotif (AID 2282929); conditions: HepG2 Attagene DR4 cis-reporter, mRNA transcription; actives raise or lower the signal
Procedure, shortened: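 HepG2 cells transiently transfected with cis-promoter-driven multiplexed reporter units (DR4 element) were dosed for 24 h. Reporter mRNA was quantified by RT-PCR, fluorescent primer extension, HpaI digestion and capillary electrophoresis; bidirectional fitting versus DMSO baseline.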

[5] = target: Aryl hydrocarbon receptor (Homo sapiens) (UniProt P35869); assay: ATG_Ahr_CIS: Attagene CIS-FACTORIAL HepG2 Assay for human Aryl Hydrocarbon Receptor (Ahr) (AID 2282930); conditions: HepG2 AhR cis-factorial reporter transcription; actives raise or lower the signal
Procedure, shortened: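 Transient MRTU transfection of HepG2 → 24 h compound exposure → total RNA, oligo(dT) RT → PCR, 6-FAM extension, HpaI cut → CE fluorescence. DMSO = baseline; bidirectional curve fit.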

[6] = ATG_AP_1_CIS: Attagene CIS-FACTORIAL HepG2 Assay for human Activator Protein 1 (AP-1) (AID 2282931); conditions: HepG2 Attagene cis-factorial AP-1 reporter mRNA; actives raise or lower the signal
Procedure, shortened: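 HepG2 cells transiently transfected with cis-element-driven multiplex reporter units; 24 h compound exposure. Reporter mRNA quantified by RT-PCR, FAM-labelled fragments resolved by capillary electrophoresis; bidirectional fit versus DMSO baseline.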

[7] = ATG_AP_2_CIS: Attagene CIS-FACTORIAL HepG2 Assay for human Activator Protein 2 (AP-2) (AID 2282932); conditions: HepG2 AP-2 cis-reporter, Attagene transcription factor profiling; actives raise or lower the signal
Procedure, shortened: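 Transiently transfected HepG2 cells are exposed to chemical for 24 h. Reporter transcripts are then measured as fluorescence following RT-PCR and capillary separation, and gain- or loss-of-signal is fitted relative to DMSO.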

[8] = ATG_BRE_CIS: Attagene CIS-FACTORIAL HepG2 Assay for human Bone Morphogenetic Protein (BMP) Response Element (BRE) (AID 2282933); conditions: HepG2 BMP response element reporter, Attagene transcription factor profiling; actives raise or lower the signal
Procedure, shortened: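 Endogenous transcription factor activity at a BMP response element was monitored in transfected HepG2 cells 24 h after dosing. Fluorescent RT-PCR products were resolved by capillary electrophoresis, and activity was fitted in both directions versus DMSO.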

[9] = target: Retinoic acid receptor alpha (Homo sapiens) (UniProt P10276); assay: ATG_DR5_RAR_CIS: Attagene CIS-FACTORIAL HepG2 Assay for human Retinoic Acid Receptor Alpha (RARE), DR5 submotif (AID 2282934); conditions: HepG2 Attagene cis-factorial RARE DR5 reporter, mRNA; actives raise or lower the signal
Procedure, shortened: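 Transient MRTU transfection of HepG2; 24 h compound treatment; TriZol RNA, oligo(dT) RT, PCR, FAM labelling, capillary electrophoresis. Bidirectional fit vs DMSO. Endogenous TF activity at DR5 RARE.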

[10] = target: Transcription factor E2F1 (Homo sapiens) (UniProt Q01094); assay: ATG_E2F_CIS: Attagene CIS-FACTORIAL HepG2 Assay for human E2F Transcription Factor 1 (AID 2282935); conditions: HepG2 Attagene cis-reporter, E2F reporter RNA transcripts; actives raise or lower the signal
Procedure, shortened: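 Fluorescent RT-PCR products, digested with HpaI for 2 h at 37 C, are separated by capillary electrophoresis. Source RNA comes from transfected HepG2 cultures treated for 24 h.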

[11] = ATG_E_Box_CIS: Attagene CIS-FACTORIAL HepG2 Assay for human Enhancer Box (E-box) (AID 2282936); conditions: HepG2 E-box cis-reporter transcription, actives raise or lower the signal
Procedure, shortened: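 Fluorescent reporter fragments separated by capillary electrophoresis gave the signal; mRNA came from HepG2 cells transfected with cis-element reporters and treated 24 h. Curves fitted bidirectionally relative to DMSO controls.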

[12] = ATG_M_61_CIS: Attagene CIS-FACTORIAL HepG2 Assay for M61 Transcription Factor (Internal Marker) (AID 2282937); conditions: HepG2 Attagene CIS-FACTORIAL M61 internal marker reporter; actives raise or lower the signal
Procedure, shortened: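 HepG2 cells transiently transfected with cis-element-driven multiple reporter transcription units, dosed for 24 h. Reporter mRNA measured by RT-PCR, 6-FAM primer-extension labelling, HpaI digestion and capillary electrophoresis; bidirectional fit versus DMSO baseline.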

[13] = ATG_EGR_CIS: Attagene CIS-FACTORIAL HepG2 Assay for human Early Growth Response 1 (EGR1) (AID 2282938); conditions: HepG2 Attagene CIS-FACTORIAL EGR reporter mRNA; actives raise or lower the signal
Procedure, shortened: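 HepG2 cells transiently transfected with cis-promoter-driven multiplexed reporter transcription units; reporter mRNA measured 24 h after compound dosing by RT-PCR, 6-FAM primer extension, HpaI digestion and capillary electrophoresis. Bidirectional fit versus DMSO baseline.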

[14] = ATG_M_19_CIS: Attagene CIS-FACTORIAL HepG2 Assay for M19 Transcription Factor (Internal Marker) (AID 2282939); conditions: HepG2 Attagene CIS-FACTORIAL M19 internal marker reporter; actives raise or lower the signal
Procedure, shortened: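 Background-control endpoint from a multiplexed HepG2 reporter panel. Cells carrying cis-regulated reporter constructs are treated 24 h, then reporter transcripts are amplified, fluorescently labelled and sized by capillary electrophoresis. DMSO defines baseline.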

[15] = ATG_Ets_CIS: Attagene CIS-FACTORIAL HepG2 Assay for human Erythroblast Transformation Specific (ETS) (AID 2282941); conditions: HepG2 ETS cis-reporter transcription, actives raise or lower the signal
Procedure, shortened: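 Bidirectional fit versus DMSO of reporter mRNA signal, detected by RT-PCR and capillary electrophoresis in HepG2 cells transiently transfected with cis-element reporters and dosed 24 h.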

[16] = target: Hepatocyte nuclear factor 3-beta (Homo sapiens) (UniProt Q9Y261); assay: ATG_FoxA2_CIS: Attagene CIS-FACTORIAL HepG2 Assay for human Forkhead box A2 (FOXA2) (AID 2282942); conditions: HepG2 cis-reporter transcription factor activity, 24 h; actives raise or lower the signal
Procedure, shortened: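 HepG2 cells transiently transfected with multiple cis-regulated reporter transcription units, dosed for 24 h. Reporter mRNA measured by RT-PCR, 6-FAM labelling, HpaI digestion and capillary electrophoresis; bidirectional fitting against DMSO baseline.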

[17] = ATG_FoxO_CIS: Attagene CIS-FACTORIAL HepG2 Assay for human Forkhead box O (FoxO) (AID 2282943); conditions: HepG2 Attagene cis-reporter, FoxO element, mRNA; actives raise or lower the signal
Procedure, shortened: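 HepG2, transient MRTU transfection (cis element, endogenous TFs). Dose 24 h. TriZol RNA → oligo(dT) RT → PCR → 6-FAM primer extension → HpaI cut → CE. Gain/loss vs DMSO.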

[18] = ATG_GATA_CIS: Attagene CIS-FACTORIAL HepG2 Assay for human GATA Binding Protein (AID 2282944); conditions: HepG2 GATA cis-element reporter, Attagene multiplex mRNA; actives raise or lower the signal
Procedure, shortened: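 Endogenous transcription factor activity was captured through cis-promoter-driven reporters in transfected HepG2 cells. After 24 h exposure, reporter transcripts were quantified by RT-PCR with fluorescent capillary electrophoresis, and responses fitted both directions against DMSO.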

[19] = ATG_GLI_CIS: Attagene CIS-FACTORIAL HepG2 Assay for human Zinc Finger Protein GLI1 (AID 2282945); conditions: HepG2, Attagene cis-factorial reporter mRNA, GLI element; actives raise or lower the signal
Procedure, shortened: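 Bidirectional curve fits relative to DMSO, using reporter mRNA levels from RT-PCR plus capillary electrophoresis. Cells were HepG2 transiently carrying cis-regulated reporter constructs, harvested 24 h after dosing.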

[20] = ATG_ERE_CIS: Attagene CIS-FACTORIAL HepG2 Assay for Estrogen Response Element (ERE) (AID 2282940); conditions: HepG2 ERE cis-reporter, Attagene RNA transcript; actives raise or lower the signal
Procedure, shortened: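 Cells used were human hepatoma HepG2, transfected with multiple reporter transcription units under cis-regulatory promoters. Reporter mRNA, read 24 h post-dosing via fluorescent RT-PCR products on capillary electrophoresis, was fitted bidirectionally relative to DMSO.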

Measured: AC50

Sequence of CCAAT/enhancer-binding protein beta (Homo sapiens) (P17676 whole entry, looked up): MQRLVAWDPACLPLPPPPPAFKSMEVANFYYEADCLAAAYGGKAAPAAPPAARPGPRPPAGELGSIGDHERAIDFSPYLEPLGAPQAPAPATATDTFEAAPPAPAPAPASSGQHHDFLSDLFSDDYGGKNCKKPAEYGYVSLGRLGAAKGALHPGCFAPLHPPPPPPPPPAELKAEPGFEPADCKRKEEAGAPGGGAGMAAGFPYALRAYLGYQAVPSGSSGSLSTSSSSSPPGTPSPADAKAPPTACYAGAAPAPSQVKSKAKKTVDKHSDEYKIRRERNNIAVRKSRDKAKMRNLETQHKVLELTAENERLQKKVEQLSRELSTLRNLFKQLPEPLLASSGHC
Sequence of Hepatocyte nuclear factor 3-beta (Homo sapiens) (Q9Y261 whole entry, looked up): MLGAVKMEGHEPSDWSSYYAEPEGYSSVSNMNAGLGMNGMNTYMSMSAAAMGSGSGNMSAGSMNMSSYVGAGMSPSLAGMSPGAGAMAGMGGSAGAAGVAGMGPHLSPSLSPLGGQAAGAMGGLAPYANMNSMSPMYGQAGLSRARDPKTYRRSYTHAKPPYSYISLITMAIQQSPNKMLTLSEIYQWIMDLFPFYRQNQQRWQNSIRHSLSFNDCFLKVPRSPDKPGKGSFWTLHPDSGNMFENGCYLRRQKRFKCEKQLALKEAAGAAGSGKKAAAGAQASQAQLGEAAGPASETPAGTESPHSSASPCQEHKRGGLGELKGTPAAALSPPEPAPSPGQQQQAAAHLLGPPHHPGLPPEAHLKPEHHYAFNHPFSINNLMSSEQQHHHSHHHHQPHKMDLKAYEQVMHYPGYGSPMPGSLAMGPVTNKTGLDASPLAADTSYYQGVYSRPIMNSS
Sequence of Retinoic acid receptor alpha (Homo sapiens) (P10276 whole entry, looked up): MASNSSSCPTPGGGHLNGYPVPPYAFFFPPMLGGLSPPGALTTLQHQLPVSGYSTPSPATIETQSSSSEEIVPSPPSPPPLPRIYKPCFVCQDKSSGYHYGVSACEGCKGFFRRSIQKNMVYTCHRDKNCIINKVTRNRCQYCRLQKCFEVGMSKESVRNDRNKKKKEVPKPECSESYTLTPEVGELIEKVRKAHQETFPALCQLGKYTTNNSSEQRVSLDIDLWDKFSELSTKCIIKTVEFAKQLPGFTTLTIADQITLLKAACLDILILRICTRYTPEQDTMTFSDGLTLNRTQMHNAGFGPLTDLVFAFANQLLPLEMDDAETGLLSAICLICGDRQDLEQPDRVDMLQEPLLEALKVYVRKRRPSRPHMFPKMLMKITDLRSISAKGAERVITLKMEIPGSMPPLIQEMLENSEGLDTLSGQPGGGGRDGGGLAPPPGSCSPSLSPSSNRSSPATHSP
Sequence of Transcription factor E2F1 (Homo sapiens) (Q01094 whole entry, looked up): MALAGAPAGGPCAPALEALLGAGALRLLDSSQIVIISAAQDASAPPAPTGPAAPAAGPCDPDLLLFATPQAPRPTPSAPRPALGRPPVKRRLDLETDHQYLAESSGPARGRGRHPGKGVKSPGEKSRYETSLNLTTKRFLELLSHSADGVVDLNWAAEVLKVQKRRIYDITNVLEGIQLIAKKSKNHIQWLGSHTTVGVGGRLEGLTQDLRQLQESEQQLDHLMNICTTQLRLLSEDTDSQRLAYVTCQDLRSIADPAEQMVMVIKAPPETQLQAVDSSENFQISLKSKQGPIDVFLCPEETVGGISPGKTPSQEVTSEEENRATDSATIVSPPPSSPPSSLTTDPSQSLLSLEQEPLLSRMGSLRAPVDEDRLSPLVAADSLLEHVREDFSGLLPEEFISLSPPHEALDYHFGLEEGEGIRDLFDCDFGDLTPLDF
Sequence of Aryl hydrocarbon receptor (Homo sapiens) (P35869 whole entry, looked up): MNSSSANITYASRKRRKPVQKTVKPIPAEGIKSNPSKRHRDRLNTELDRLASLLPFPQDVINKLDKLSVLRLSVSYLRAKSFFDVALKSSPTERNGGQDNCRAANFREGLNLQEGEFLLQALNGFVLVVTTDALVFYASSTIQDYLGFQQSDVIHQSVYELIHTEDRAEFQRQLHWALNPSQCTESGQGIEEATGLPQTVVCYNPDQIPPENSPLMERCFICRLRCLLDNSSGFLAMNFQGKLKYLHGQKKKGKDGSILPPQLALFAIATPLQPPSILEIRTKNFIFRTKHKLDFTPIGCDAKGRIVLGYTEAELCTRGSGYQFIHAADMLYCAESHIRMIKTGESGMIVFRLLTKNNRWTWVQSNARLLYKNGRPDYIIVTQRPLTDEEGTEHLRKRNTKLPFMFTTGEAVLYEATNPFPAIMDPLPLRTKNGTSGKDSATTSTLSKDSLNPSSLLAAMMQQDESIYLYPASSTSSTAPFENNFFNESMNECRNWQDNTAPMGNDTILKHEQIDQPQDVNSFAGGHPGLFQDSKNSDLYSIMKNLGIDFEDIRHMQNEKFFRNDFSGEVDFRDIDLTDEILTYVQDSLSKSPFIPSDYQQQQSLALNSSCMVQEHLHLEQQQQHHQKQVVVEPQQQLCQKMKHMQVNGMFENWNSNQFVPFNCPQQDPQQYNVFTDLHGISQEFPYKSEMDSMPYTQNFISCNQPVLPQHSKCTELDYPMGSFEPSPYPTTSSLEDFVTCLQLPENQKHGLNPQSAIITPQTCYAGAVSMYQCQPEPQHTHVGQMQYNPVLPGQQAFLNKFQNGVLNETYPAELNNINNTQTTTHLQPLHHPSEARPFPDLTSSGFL

CCO[Si](CCCS)(OCC)OCC
not listed: [20]
inactive: all other assays above

O=C1C(c2[nH]c3ccc(S(=O)(=O)O)cc3c2O)=Nc2ccc(S(=O)(=O)O)cc21
active: [5] 27.6 µM
not listed: [15] | [20]
inactive: all other assays above

C=C(C)[C@@H]1CCC2=CC(=O)C[C@@H](C)[C@]2(C)C1
active: [4] 177 µM | [6] 53.4 µM | [8] 116 µM
not listed: [9]
inactive: all other assays above

CCN(CC)c1ccc(C(=C2C=CC(=[N+](CC)CC)C=C2)c2ccc(S(=O)(=O)O)cc2S(=O)(=O)[O-])cc1
not listed: [20]
inactive: all other assays above

C=C(C)C(=O)O[C@H]1C[C@@H]2CC[C@@]1(C)C2(C)C
active: [3] 148 µM | [4] 26.7 µM | [5] 137 µM | [6] 100 µM | [10] 100 µM | [11] 147 µM | [20] 60.7 µM
not listed: [9]
inactive: all other assays above

COc1cc(C=O)ccc1OC(=O)C(C)C
not listed: [15] | [20]
inactive: all other assays above

C=CC(=O)OCCOCCOCC
active: [3] 48.2 µM | [13] 100 µM
not listed: [11] | [15] | [16] | [20]
inactive: all other assays above

CC[C@]12CCCN3CCc4c(n(c5ccccc45)[C@@](O)(C(=O)OC)C1)[C@@H]32
not listed: [20]
inactive: all other assays above
